# Measured values published in PubChem BioAssay (NCI).
# About 79,000 compounds went through this panel and 15% of them were active in at least one assay; those are over-represented in the sample as a whole. Unmarked numbers belong to inactive results. Calls of active or inactive are those of the source. Rule as the data show it: active = growth inhibition above about 70%; inactive = the rest.
# Assay: NCI Yeast Anticancer Drug Screen. Data for the sgs1 strain (AID 173);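 also: 0% = growth of vehicle-only control cultures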
# Conditions: S. cerevisiae sgs1 mutant, hits give high values
# Description: Growth inhibition of yeast strains with defined genetic alterations is measured as a screen for potential anti-cancer activity. Selected strains with alterations in DNA damage repair or cell cycle control were exposed to compounds and growth inhibition was measured relative to vehicle treated controls. The strain used in this assay is sgs1
Compound,growth inhibition (at 1.2 µM),growth inhibition (at 3.7 µM),growth inhibition (at 11.0 µM),growth inhibition (at 33.0 µM),growth inhibition (at 100.0 µM)
CCCCN(CCCC)c1ccc(N=Nc2ccc(S(=O)(=O)O)cc2)cc1,30%,53%,90% (active),94% (active),94% (active)
O=C(CN(c1ccccc1)c1ccccc1)n1nnc2ccccc21,19%,16%,14%,32%,90% (active)
N#CCC(=O)N/N=C(\c1ccccc1)C(c1ccccc1)C1(O)C(=O)Nc2c(Cl)ccc(Cl)c21 (stereo not given),-1%,0%,1%,11%,37%
C[n+]1c(/C=C/c2ccc(/C=N/NC(=O)c3ccc(C(=O)N/N=C/c4ccc(/C=C/c5cn6ccccc6[n+]5C)cc4)cc3)cc2)cn2ccccc21,56%,98% (active),99% (active),98% (active),95% (active)
OC(c1ccccc1)(c1ccccc1)c1nccc2ccccc12,15%,3%,4%,16%,71% (active)
CCOC(=O)CC1(C)/C(=N\Nc2ccc([N+](=O)[O-])cc2[N+](=O)[O-])CCC2C1CCC1(C)C(C(C)CCCC(C)C)CCC21 (stereo not given),-1%,-3%,-2%,-1%,-2%
Cc1ccc(NC(Nc2ccc(C)cc2C)=C(C(Cl)=C(Cl)Cl)[N+](=O)[O-])c(C)c1,1%,11%,70% (active),99% (active),93% (active)
CCCCCCCCN1COCC(COc2ccccc2C)OC1 (stereo not given),-3%,-2%,0%,22%,99% (active)
